Consider 14 compounds from paper PMC7826789 (International Journal of Molecular Sciences, 2021).

The structures appear in SMILES notation.
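Also: KINOMEscan scanMAX binding as percent activity remaining versus control; lower means stronger binding.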

The experiment deals with FGFR4. As to conditions: Compound Concentration (nM):1000.
For `CN(C)CCNC(=O)Nc1ccc(N(C)c2ccnc(Nc3ccc(CS(C)(=O)=O)cc3)n2)cc1.Cl` [GW830900A], the “Percent Control” value was 100%.

Turning to `C/C(Nc1ccc(S(N)(=O)=O)cc1)=C1/C(=O)Nc2ccccc21` [GW335962X], the “Percent Control” value was 100%.

Take `Cc1cc(O)cc(C)c1/C=C/c1cncc(C(N)=O)c1` [GW435821X]: the “Percent Control” value is 100%.

`COc1cc(C)c(N(C)C(=O)CN(C)C)cc1Nc1nc(Nc2cccc(F)c2C(N)=O)c2cc[nH]c2n1` [GSK2219385]: the “Percent Control” value was 96%.

In the case of `COC(=O)Nc1nc2ccc(Oc3ccc(NC(=O)Nc4cc(C(F)(F)F)ccc4F)cc3)cc2s1.Cl` [GW693917A], the “Percent Control” value was 91%.

With `NS(=O)(=O)c1ccc(Nc2ncc(-c3ccccc3)o2)cc1` [GW572399X], the “Percent Control” value was 100%.

Turning to `CN(C)c1cc2c(Nc3ccc4c(cnn4Cc4ccccc4)c3)ncnc2cn1` [GW282974X], the “Percent Control” value was 84%.

`CCc1ccc(Oc2nccc(-c3c(-c4ccc(F)cc4)ncn3C3CCNCC3)n2)cc1` [SB-242719]: the “Percent Control” value was 91%.

On to `Nc1ncnc2occ(-c3ccc(NC(=O)Nc4cc(C(F)(F)F)ccc4F)cc3)c12` [GW770249X], for which the “Percent Control” value was 69%.

`CN1CCN(C(=O)c2ccc(NC(=O)Nc3ccc(N(C)c4ccnc(Nc5ccc(CS(C)(=O)=O)cc5)n4)cc3)cc2)CC1.Cl` [GW830263A]: the “Percent Control” value was 100%.

On to `COc1cc2ncn(-c3cc(O[C@H](C)c4ccccc4Cl)c(C(N)=O)s3)c2cc1OC` [GSK237701A], for which the “Percent Control” value is 100%.

In the case of `COc1ccc(COc2ccc(Cc3cnc(N)nc3N)cc2OC)cc1` [GW632580X], the “Percent Control” value was 98%.

In the case of `CCn1c(-c2nonc2N)nc2c(C#CC(C)(C)O)nc(OCCNC)cc21.Cl` [GSK949675], the “Percent Control” value was 100%.

Consider `COc1cc(/C=N/Nc2ncnc3[nH]ncc23)ccc1O` [GW578748X], for which the “Percent Control” value was 100%.
